# High-throughput results as filed in PubChem BioAssay.
# Sampled rows, rich in hits. Any-hit rate of the full collection: about 7.5%.
# Rab9 prom act: activates the Rab9 promoter; Potency, µM (top dose mostly 9.22 µM), actives largely listed as activators; Huh7 Rab9 promoter-luciferase reporter, luminescence, 24 h; 320,000 compounds, 2.8% hits; also: nearly all actives have a fitted effect of over 60% in size
#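 Steps: seed 1500 Huh7 Rab9-luc cells per well, rest 2 h at 37 °C; add compound in DMSO; incubate 24 h; add luciferase reagent, 10 min ambient; read luminescence.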
# ELG1 genotox: inducers of genotoxicity in HEK293T ELG1-luciferase cells; 330,000 compounds, 1.3% hits; AID 504466; Potency, µM (top dose mostly 46 µM), actives largely listed as activators; HEK293T ELG1-luciferase reporter, luminescence, 16 h; also: nearly all actives have a fitted effect of over 60% in size
#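 Screening used a luciferase reporter fused to human ELG1 in HEK293T cells. Luminescence was read on a CCD plate imager after 16 hr exposure and 30 min ONE-Glo incubation.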
# NPC1 promoter act: activates the NPC1 promoter. Huh7 NPC1 promoter luciferase reporter, 24 h. 320,000 compounds, 2.4% hits. Potency, µM (titrated, usually from 9.22 µM), actives largely listed as activators; also: nearly all actives have a fitted effect of over 60% in size
#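 Compounds in DMSO were transferred onto Huh7 NPC1-luciferase reporter cells pre-incubated 2 h; after 24 h at 37 °C, Amplite reagent was dispensed and luminescence recorded 10 min later.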
# FLuc modulator: inhibits or activates purified firefly luciferase, miR-21 counter-screen; purified FLuc, Km substrates, luminescence inhibition; Potency, µM (highest dose often 57.5 µM), most hits filed as inhibitors; 360,000 compounds, 6.9% hits; AID 588342; also: nearly all actives have a fitted effect of over 55% in size
# Target sequence (P08659 whole entry, looked up): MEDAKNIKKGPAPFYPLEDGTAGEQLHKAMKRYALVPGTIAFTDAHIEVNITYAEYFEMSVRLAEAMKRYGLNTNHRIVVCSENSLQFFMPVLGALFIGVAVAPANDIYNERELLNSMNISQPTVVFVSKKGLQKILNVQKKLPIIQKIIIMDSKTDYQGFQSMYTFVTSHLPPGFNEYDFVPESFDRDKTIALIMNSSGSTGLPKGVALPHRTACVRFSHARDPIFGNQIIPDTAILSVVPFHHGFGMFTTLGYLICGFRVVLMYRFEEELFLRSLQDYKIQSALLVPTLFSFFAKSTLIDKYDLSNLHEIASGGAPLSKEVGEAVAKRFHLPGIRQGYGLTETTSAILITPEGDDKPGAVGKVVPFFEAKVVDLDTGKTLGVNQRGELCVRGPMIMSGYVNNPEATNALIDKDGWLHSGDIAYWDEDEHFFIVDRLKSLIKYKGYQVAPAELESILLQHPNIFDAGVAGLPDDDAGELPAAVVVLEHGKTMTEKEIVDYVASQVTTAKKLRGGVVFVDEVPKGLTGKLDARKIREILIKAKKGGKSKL
#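 Purified P. pyralis luciferase (10nM final) with 10uM D-luciferin and 10uM ATP (Km levels) in 50mM Tris acetate pH 7.5, 10mM Mg acetate, 0.01% Tween-20, 0.05% BSA; qHTS 6-point titration, ~60 µM downward; luminescence read.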
# SMN2 splice up: enhancers of SMN2 splice variant expression; Potency, µM (titrated, usually from 46.1 µM), usual class: activators; HEK293 SMN2-luciferase splicing reporter, luminescence, 30-36 h; 210,000 compounds, 2.8% hits; also: nearly all actives have a fitted effect of over 55% in size
#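 qHTS luciferase splicing reporter: luminescence rises when SMN2 exon 7 is included in transfected HEK293 cells. Compound exposure lasted 30-36 h at 37C, with 4.5 mM final sodium butyrate as control, followed by a ONE-Glo read.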
# Numbers stand for hits; i = inactive; ? = inconclusive; nt = not tested or not shown. Calls follow the shape of the dose curve; as a rule, active = well fitted curve in the direction sought with a large enough effect; inconclusive = small, poorly fitted or top-dose-only effect, or another doubt; inactive = no such curve, though single readings can be large; an effect the other way counts as inactive or inconclusive.
SMILES,Rab9 prom act,ELG1 genotox,NPC1 promoter act,FLuc modulator,SMN2 splice up
O=C1CSC2(N1)C1CC3CC(C1)CC2C3 (stereo not given),i,i,i,i,nt
Cc1cc(C(=O)N/N=C/c2cc(N=Nc3ccccc3)ccc2O)n[nH]1,i,?,i,?,i
O=C(Nc1ccc(C(=O)N2CCOCC2)cc1)Nc1cccc2ccccc12,i,?,i,15µM,i
COc1ccc(-n2cnc3cc(NCc4cccs4)ccc32)cc1,i,i,?,15.1µM,i
CCOc1ccc(NC(=O)CSc2nc(NS(=O)(=O)c3ccc(C)cc3)cc(=O)[nH]2)cc1,i,i,i,21.3µM,nt
Cc1cc(C)nc(NC(=O)/C=C/c2ccc(Cl)cc2Cl)c1,3.5µM,?,?,7.6µM,i
O=C(NC1CCCC1)c1cc(-c2ccc(Cl)cc2Cl)on1,3.5µM,1.3µM,1µM,0.85µM,nt
Cc1ccc(CN(C)C(=O)c2cc(COc3ccc(F)cc3Cl)on2)o1,i,i,i,21µM,nt
CC(C)OC(=O)CSc1nnc(COc2ccc([N+](=O)[O-])cc2)n1C,i,i,i,i,i
CCOc1ccccc1/C=N/Nc1ccccc1[N+](=O)[O-],3.55µM,i,?,?,nt
Cc1noc(C)c1-c1ccc2ncnc(N(C)Cc3ccco3)c2c1,nt,nt,nt,nt,3.5µM
COc1cc(/C=N/NC(=O)c2ccccn2)ccc1OC(=O)c1cccs1,i,?,?,13.5µM,nt
O=C(NCCC1=CCCCC1)c1coc(=O)c(Br)c1,i,?,i,i,i
CCCN(CCC)CCCNC(=O)Cn1cnc2sc(C)c(S(=O)(=O)N3CCOCC3)c2c1=O,i,i,i,i,nt
O=C1ON=C(c2ccccc2)/C1=C/c1ccc(O)cc1,i,?,i,?,nt
COc1ccccc1CCC(=O)Nc1cc(S(=O)(=O)N2CCCCC2)ccc1N1CCN(C)CC1,i,i,i,i,nt
CCCC(=O)Nc1ccc(-c2nc3cc(C)ccc3o2)cc1,0.501µM,?,0.501µM,0.536µM,1.26µM
O=C(Nc1ccon1)C(Sc1ccccc1)c1ccccc1 (stereo not given),i,i,i,i,i
Cc1ccccc1NC(=O)c1ccc(OCC(=O)Nc2ccccc2F)cc1,i,i,i,i,i
O=C(NC1CCCCC1)c1cc(-c2cccc(Cl)c2)on1,?,?,?,i,nt
COCCC(=O)N1CCC(Oc2ccc(C(=O)N(C)Cc3cc(C)no3)cc2)CC1,i,i,i,i,nt
O=C(O)c1ccc(N/N=C/c2ccc(OC(=O)c3ccccc3Cl)cc2)cc1,?,?,?,1.9µM,i
O=C(COc1ccc(Cl)cc1)Nc1ccc2[nH]ncc2c1,i,i,i,i,nt
COc1ccc(/C=C/C(=O)OC(C)C(=O)c2ccccc2)cc1OC (stereo not given),i,i,i,i,nt
CC(C)(C)c1ccc(/C=C/C(=O)N2CCc3ccccc3C2)cc1,i,i,i,?,i
SMILES,Rab9 prom act,ELG1 genotox,NPC1 promoter act,FLuc modulator,SMN2 splice up
Cc1ccc(C)c(SCC(=O)NNC(=O)c2ccccc2)c1,i,i,i,i,nt
CCC1CCCCN1C(=O)CSc1nnc(-c2ccco2)o1 (stereo not given),3.16µM,?,?,15.1µM,?
Cc1cnc(NC(=O)c2sc3ccccc3c2Cl)s1,?,0.651µM,?,0.301µM,1µM
COc1cccc(-c2nn(C)c3sc(C(=O)NCc4ccc(C)o4)cc23)c1,i,i,i,i,16µM
Cc1ccc(NC(=O)Nc2cnccn2)cc1,?,?,?,17µM,nt
CCOC(=O)NC1(NC(C)C)Oc2ccccc2O1,i,i,i,i,i
COc1cccc(C(=O)NCCn2ccc3ccccc32)c1,4µM,?,2.8µM,19µM,7.9µM
Cc1cc(C)c(C)c(S(=O)(=O)Nc2cccc(-n3cnnn3)c2)c1C,i,i,i,i,nt
CCCC(=O)Nc1ccc(-c2nc3cc(C)c(C)cc3o2)c(O)c1,2µM,?,?,i,35.5µM
CC(C)c1ccc(NC(=O)c2ccccc2NC(=O)C2CC=CCC2C(=O)O)cc1 (stereo not given),i,?,i,27µM,nt
O=C(Nc1ccc(OC(F)(F)F)cc1)Nc1cccc([N+](=O)[O-])c1,i,i,i,23.9µM,nt
N#C/C(=N\Nc1ccccc1)C(N)=S,i,i,i,i,nt
